One may read the cell viability as a read-out of living cells in per cent, often relative to untreated cells.

Molecules are shown by their SMILES. Structures can show the parent of a compound that is named as a salt. ± gives the uncertainty stated by the source.

This test has as its system NCC-MFS5-C1. The test is described as follows: cell viability relative to DMSO control; higher = less growth inhibition. Particulars: 10 µM; treatment time: 3 days. The method, then:
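NCC-MFS5-C1 myxofibrosarcoma cells (1x10^4 per well, 384-well) were treated on day 2 with 10 µM of each drug. On day 5, viability was read by CCK-8 absorbance at 450 nm and normalised to the DMSO control (%), n = 2.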
Regarding `N.N.[Cl][Pt][Cl]` [Cisplatin], the cell viability is 79.1 ± 4.2%.

On to `Cn1c(CCCC(=O)O)nc2cc(N(CCCl)CCCl)ccc21` [Bendamustine HCl], for which the cell viability amounted to 66.3 ± 8.2%.

Regarding `Cc1c(N)nc(C(CC(N)=O)NCC(N)C(N)=O)nc1C(=O)NC(C(=O)NC(C)C(O)C(C)C(=O)NC(C(=O)NCCc1nc(-c2nc(C(=O)NCCC[S+](C)C)cs2)cs1)C(C)O)C(O[C@@H]1O[C@@H](CO)[C@@H](O)[C@H](O)[C@@H]1O[C@H]1O[C@H](CO)[C@@H](O)[C@H](OC(N)=O)[C@@H]1O)c1cnc[nH]1` (some centres not stated) [Bleomycin Sulfate], the cell viability amounted to 78.3 ± 12%.

Turning to `O=P1(N(CCCl)CCCl)NCCCO1` (configuration not stated) [Cyclophosphamide Monohydrate], the cell viability was 85.6 ± 2.8%.

For the molecule `C/C=C(\C)C(=O)N[C@@H](c1ccccc1)[C@@H](O)C(=O)O[C@H]1C[C@@]2(O)[C@@H](OC(=O)c3ccccc3)[C@@H]3[C@]4(OC(C)=O)CO[C@@H]4C[C@H](O)[C@@]3(C)C(=O)[C@H](OC(C)=O)C(=C1C)C2(C)C` [Cephalomannine], the cell viability amounted to 50.2 ± 8.7%.

On to `O=P1(NCCCl)OCCCN1CCCl` (configuration not stated) [Ifosfamide], for which the cell viability was found to be 79.9 ± 6.8%.

In the case of `C=C1C[C@@H]2[C@H](CC[C@]3(C)C(=O)CC[C@@H]23)[C@@]2(C)C=CC(=O)C=C12` [Exemestane], the cell viability was 100 ± 4.3%.

Consider `CC(=O)OC12COC1CC(O)C1(C)C(=O)C(O)C3=C(C)C(O)CC(O)(C(OC(=O)c4ccccc4)C21)C3(C)C` (configuration not stated) [10-Deacetylbaccatin-III], for which the cell viability is 86.6 ± 0.96%.

As for `O=C(O)CCCc1ccc(N(CCCl)CCCl)cc1` [Chloroambucil], the cell viability was 99.4 ± 29%.

As to `C=CCN1CC[C@]23c4c5ccc(O)c4O[C@H]2C(=O)CC[C@@]3(O)[C@H]1C5` [Naloxone HCl], the cell viability came to 72.1 ± 2.9%.

Regarding `NCCCNCCSP(=O)(O)O` [Amifostine], the cell viability worked out at 103 ± 3%.

Turning to `CC[C@@]1(O)C(=O)OCc2c1cc1n(c2=O)Cc2cc3ccccc3nc2-1` [Camptothecin], the cell viability was found to be 52.5 ± 6.1%.

For the origin of these results see the supplement of paper PMC8773631.
